According to PubChem BioAssay (NCI):
About 79,000 compounds went through this panel and 15% of them were active in at least one assay; those are over-represented in the sample as a whole. A number with no mark means an inactive call. Calls of active or inactive are those of the source. No stated cut-off is given here; in the data, active means growth inhibition above about 70%; inactive means the rest.

Tests used:
[1] = NCI Yeast Anticancer Drug Screen. Data for the rad50 strain (AID 155);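 further: 0% = growth of vehicle-only cultures of the same strain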; settings: S. cerevisiae rad50 strain growth inhibition, hits give high values
In short: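 A DNA repair-deficient yeast mutant serves as the test organism; compound-induced growth inhibition is calculated against vehicle-treated cells.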

[2] = NCI Yeast Anticancer Drug Screen. Data for the mec2-1 strain (AID 157); settings: S. cerevisiae mec2-1 strain, hits give high values
In short: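 Vehicle-treated cultures served as reference for growth inhibition of compound-exposed mec2-1 yeast.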

[3] = NCI Yeast Anticancer Drug Screen. Data for the sgs1 mgt1 strain (AID 161);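 further: 0% = growth of cultures given vehicle only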; settings: S. cerevisiae sgs1 mgt1 strain, hits give high values
In short: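 Mutant yeast exposed to compound; growth scored against vehicle-only wells.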

[4] = NCI Yeast Anticancer Drug Screen. Data for the cln2 rad14 strain (AID 165);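 further: 0% = growth equal to vehicle treated cultures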; settings: S. cerevisiae cln2 rad14 strain, hits give high values
In short: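 Each compound was tested on cln2 rad14 yeast. Inhibition of growth was calculated against vehicle-exposed controls.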

[5] = NCI Yeast Anticancer Drug Screen. Data for the bub3 strain (AID 167); settings: S. cerevisiae bub3 mutant strain, hits give high values
In short: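 Inhibition values come from growth of compound-treated mutant yeast normalised to vehicle-treated controls.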

[6] = NCI Yeast Anticancer Drug Screen. Data for the mlh1 rad18 strain (AID 175); settings: S. cerevisiae mlh1 rad18 strain growth inhibition, hits give high values
In short: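 Vehicle-treated cultures served as the reference for growth inhibition in a yeast strain carrying DNA damage repair alterations exposed to each compound.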

[7] = at 5.0 µM (retest, dose inferred, filed as 0.5)
[8] = at 50.0 µM (retest, dose inferred, filed as 5.0)

| Compound | growth inhibition [1, 7] | growth inhibition [1, 8] | growth inhibition ([1]; at 50.0 µM) | growth inhibition [2, 7] [%] | growth inhibition [2, 8] | growth inhibition ([2]; at 50.0 µM) | growth inhibition [3, 7] [%] | growth inhibition [3, 8] | growth inhibition ([3]; at 50.0 µM) | growth inhibition [4, 7] [%] | growth inhibition [4, 8] | growth inhibition ([4]; at 50.0 µM) | growth inhibition [5, 7] [%] | growth inhibition [5, 8] | growth inhibition ([5]; at 50.0 µM) | growth inhibition [6, 7] [%] | growth inhibition [6, 8] | growth inhibition ([6]; at 50.0 µM) |
| --- | --- | --- | --- | --- | --- | --- | --- | --- | --- | --- | --- | --- | --- | --- | --- | --- | --- | --- |
| COC1=C(Br)C(=O)N/C1=C(\OC)c1ccccc1 | 4% | 9% | 11.3% | 4 | 1% | -8.9% | 6 | 15% | 29.9% | 6 | 0% | 37.9% | 21 | 0% | -1.65% | 2 | 4% | 6.15% |
| CCCCN1CSC(=S)N(Cc2ccccc2)C1 | 2% | 38% | 32.8% | 3 | 3% | -21.7% | 13 | 30% | 10.3% | 30 | 25% | -41.1% | 5 | 38% | 23.8% | -10 | 38% | 31.4% |
| Nc1c(/C=C/c2cc3ccc(C4=NCCN4)cc3[nH]2)[nH]c2cc(C3=NCCN3)ccc12 | 78% (active) | 97% (active) | 89.3% (active) | 41 | 96% (active) | 89% (active) | 36 | 94% (active) | 89.2% (active) | 47 | 94% (active) | 89.5% (active) | 42 | 92% (active) | 86.5% (active) | 36 | 96% (active) | 90.5% (active) |
| O=C(Nc1ccc(Cl)c(Cl)c1)Nc1cc(Cl)ccc1Oc1ccc(Cl)cc1S(=O)(=O)O | 52% | 97% (active) | 90.5% (active) | 32 | 99% (active) | 93.5% (active) | 55 | 99% (active) | 93.6% (active) | 35 | 99% (active) | 92.2% (active) | 43 | 99% (active) | 92.5% (active) | 61 | 98% (active) | 91% (active) |
